# From PubChem BioAssay
# In the library only some 2.5% were active in any assay of this set; here they are far more common.
# NSD2 HMT inh: NSD2 histone methyltransferase inhibitors, primary screen, biochemical, AlphaScreen, single concentration, set 2. NSD2 peptide methylation, 120 min. inhibition, % at 12.5 µM. 310,000 tested, 0.54% active. AID 743445, 2014; in the data active = inhibition above about 50%
# rRNA inh HTS: reduced GFP signal of wild-type E. coli, primary screen, bacterial rRNA inhibitor project, GFP/RFP fluorescence, OD600, single point. GFP signal change (wild-type ribosome), % (no concentration beside the values). 350,000 tested, 1.6% active. AID 720706, 2013. E. coli WT GFP vs humanized-ribosome RFP mutants, 24 h; stronger effect = lower value; DMSO median 0, no signal -100;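 active = significant combined selectivity score with lowered wild-type GFP, culture density cut under 30%, mutant RFP and density less affected; inactive = any of these conditions unmet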
# RAD52 inh: RAD52 DNA annealing inhibitors, primary screen, biochemical, FRET, single point, set 2; recombinant RAD52 DNA annealing, FRET fluorescence; inhibition, % at 18.7 µM; 360,000 tested, 0.46% active; AID 651710, 2012;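 active = every replicate showing at least 50% inhibition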
# MLL AF4-AF9 inh: inhibitors of AF4 peptide binding to AF9, primary screen, biochemical, AlphaScreen, biotin-AF4 peptide, FLAG-AF9, single point | Protein AF-9 (Homo sapiens), P42568 | inhibition, % at 10 µM | 350,000 tested, 0.47% active | AID 651704, 2012;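 active = every replicate reaching a set inhibition limit, whatever the replicate mean, cut at about 25% in these data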;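 also: 0% = plate neutral control median and 100% = total signal loss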
# Target sequence (P42568 whole entry, looked up): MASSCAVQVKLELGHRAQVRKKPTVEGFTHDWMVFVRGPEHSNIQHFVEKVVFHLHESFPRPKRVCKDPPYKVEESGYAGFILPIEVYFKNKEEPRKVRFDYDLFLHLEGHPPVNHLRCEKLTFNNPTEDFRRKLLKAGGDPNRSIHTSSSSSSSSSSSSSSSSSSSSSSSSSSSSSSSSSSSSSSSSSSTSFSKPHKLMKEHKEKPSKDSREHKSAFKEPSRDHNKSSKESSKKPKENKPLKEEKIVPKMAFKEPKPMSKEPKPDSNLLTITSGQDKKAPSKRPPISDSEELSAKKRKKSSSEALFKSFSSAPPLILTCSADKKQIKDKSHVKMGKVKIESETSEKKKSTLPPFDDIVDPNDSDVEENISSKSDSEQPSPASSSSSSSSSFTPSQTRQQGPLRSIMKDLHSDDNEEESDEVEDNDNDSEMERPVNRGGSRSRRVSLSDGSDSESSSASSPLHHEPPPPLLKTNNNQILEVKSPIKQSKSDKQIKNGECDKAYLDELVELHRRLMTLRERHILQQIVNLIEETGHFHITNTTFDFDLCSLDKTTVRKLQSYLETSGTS
# CASP6 VEID inh: human caspase-6 inhibitors, primary screen, biochemical, VEID-R110 fluorescence, single point, set 2 | P55212 | purified caspase-6, Z-VEID-R110 cleavage fluorescence | inhibition, % at 12.5 µM | 350,000 tested, 0.53% active;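 active = mean inhibition across replicates at least about 35%, with every replicate also reaching that limit, limit read from the data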;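 also: 0% = median of neutral control wells and 100% = no fluorescence left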
# * hit, by the source's call; . = not tested or not shown.
SMILES,NSD2 HMT inh,rRNA inh HTS,RAD52 inh,MLL AF4-AF9 inh,CASP6 VEID inh
COc1ccc(NC(=O)N(C)C[C@H]2OCCCC[C@@H](C)Oc3ccc(N(C)C)cc3C(=O)N([C@@H](C)CO)C[C@H]2C)cc1,.,0,.,.,.
Clc1c(Cl)c(Cl)c2n[nH]nc2c1Cl,10,-53*,-11,.,3
CCOC(=O)N1CCN(S(=O)(=O)c2ccc(C(=O)N(CCCN(C)C)c3nc4c(C)c(C)ccc4s3)cc2)CC1,7,-6,33,26*,-6
C[C@@H]1CCCCO[C@@H](CN(C)C(=O)c2ccccc2)[C@H](C)CN([C@@H](C)CO)C(=O)c2cc(NC(=O)CCC(F)(F)F)ccc2O1,.,-1,7,-4,-1
CN1CCN(C(=O)[C@@H]2[C@@H](CO)[C@@H]3Cn4c(cccc4=O)[C@@H]3N2Cc2cc(F)ccc2F)CC1,.,-1,4,-2,-2
O=C(CCCCC(=O)NCCc1ccccc1)NCCc1ccccc1,11,7,7,-10,-3
C[C@@H]1CCCCO[C@@H](CN(C)Cc2ccccc2)[C@H](C)CN([C@@H](C)CO)C(=O)c2cc(NC(=O)Cc3ccccc3)ccc2O1,.,2,12,1,-2
Cc1ccc(C(=O)Nc2ncc([N+](=O)[O-])s2)cc1,.,-52*,-5,1,11
O=C(O)CSc1nnc(-c2ccccc2Br)n1-c1cccc(C(F)(F)F)c1,13,-24*,3,-2,-2
C[C@@H]1CN([C@H](C)CO)C(=O)c2cc(NC(=O)C3CC3)ccc2O[C@H]1CN(C)S(C)(=O)=O,.,2,4,-3,-1
Nc1nc2c(s1)CCCCCCCCCC2,4,-50*,-4,6,-2
COc1ccc(CCNC(=O)Nc2nc(C(N)COCc3ccccc3)cs2)cc1OC (centres undefined),4,-14*,-20,16,-1
CC[C@@H]1C/C=C\C[C@H](C(C)C)NC(=O)CCC(=O)N1,.,5,.,.,.
C[C@H]1CN([C@@H](C)CO)C(=O)Cc2cc(NC(=O)CCCN(C)C)ccc2O[C@H]1CN(C)Cc1ccc(Oc2ccccc2)cc1,.,-4,42,11,0
C[C@@H]1CN(C)C(=O)Cc2cc([N+](=O)[O-])ccc2O[C@@H]1CN(C)C(=O)OC(C)(C)C,.,-1,.,.,.
C[C@@H]1CN([C@@H](C)CO)S(=O)(=O)c2ccc(-c3cccnc3)cc2O[C@H]1CN(C)C(=O)C1CCC1,.,-2,17,-1,0
O=C(NCC(=O)N1CC=C(c2ccccc2)CC1)c1ccccc1Br,-3,-9,-13,-2,80*
O=C(O)c1ccc(Cl)cc1NC(=O)C1CCN(S(=O)(=O)c2cccs2)CC1,-2,-18*,-8,-1,0
COc1ccc(Cl)cc1C(=O)Nc1cc(=O)n(C)c(=O)n1C,.,5,-5,49*,0
O=C(Nc1ccccc1F)N1CCCCN2[C@@H](CO)[C@H](c3ccc(-c4cccnc4)cc3)[C@@H]2C1,.,-19*,-6,1,0
C[C@@H](O)C#Cc1ccc2c(c1)O[C@H](CN(C)CC1CC1)[C@@H](C)CN([C@@H](C)CO)S2(=O)=O,.,0,.,.,.
O=C(Nc1ccc(F)cc1)c1ccc(CSc2ccc(Cl)cc2)o1,-1,-32*,-3,-2,-5
COC(=O)[C@@H]1[C@@H](CO)[C@@H]2Cn3c(ccc(-c4cccc(F)c4)c3=O)[C@@H]2N1S(C)(=O)=O,.,-3,-11,0,1
O=C(CC1C(=O)NCCN1CC1CCCCC1)NCc1cc(F)ccc1F (centres undefined),-6,-4,-36,2,-4
CCC(=O)N(C1=C(NC)C(=O)c2ccccc2C1=O)C(C)C,.,-12,-4,0,72*
SMILES,NSD2 HMT inh,rRNA inh HTS,RAD52 inh,MLL AF4-AF9 inh,CASP6 VEID inh
CN(C1=C(N2CCCCC2)C(=O)c2ccccc2C1=O)c1ccccc1,0,.,.,.,.
O=C(NCc1ccco1)N1c2ccccc2Sc2ccccc21,1,-24*,-15,-33,0
Cc1cc(=O)[nH]c(N)n1,-2,10,-10,-4,0
COC(=O)c1ccc(-n2c(C)ccc2-c2ccccc2)cc1,5,-22*,-14,13,-1
O=C(O)C[C@H]1C[C@@H]2c3cc(NC(=O)C4CCOCC4)ccc3O[C@@H]2[C@@H](CO)O1,.,2,.,.,.
CCOc1ccc(NC(=O)CN(C)C(=O)c2sc3ccccc3c2Cl)cc1OCC,-2,-29*,-11,0,9
O=C(Nc1ccc2c(c1)OCO2)c1cc(-c2ccncc2)nc2ccccc12,2,-22*,12,7,2
Cc1ccc(S(=O)(=O)Nc2ccc3c(c2)C(=O)N([C@H](C)CO)C[C@H](C)[C@H](CN(C)C(=O)Nc2ccccc2)O3)cc1,.,-3,.,0,.
COc1ccc(/C=C2\SC(N3CCCCC3)=NC2=O)cc1,-3,-4,-4,-8,2
CN(CC(=O)Nc1ccccc1Cl)C(=O)CSc1nc2ccccc2s1,-1,-26*,-30,-7,0
CCOC(=O)C1(CC2CCCCO2)CCN(Cc2nc(C(C)C)cs2)CC1 (centres undefined),-2,-29*,-16,2,-1
O=C(NCc1ccco1)c1ccc(C(=O)NCc2ccco2)cc1,-1,8,-24,-2,40*
Cc1ccc(C)c(-c2cc(C(=O)N/N=C/c3cccnc3)c3ccccc3n2)c1,4,-20*,-7,3,3
CC(C)NC(=O)Nc1ccc2c(c1)C(=O)N(C)[C@H]1CC[C@@H](CC(=O)NCC3CCCCC3)O[C@@H]1CO2,.,2,0,-1,4
Cc1c(NC(=O)CN2C(=O)c3cccc4cccc2c34)c(=O)n(-c2ccccc2)n1C,1,.,.,.,.
Cc1ccc(S(=O)(=O)Nc2cccc3c2O[C@H](CN(C)Cc2ccc(C(=O)O)cc2)[C@H](C)CN([C@H](C)CO)C3=O)cc1,.,4,-15,27*,0
CC(C)(C)Nc1scc(-c2ccccc2)[n+]1-c1ccccc1,0,9,-6,28*,2
CCN1CCN(c2nc(-c3ccccn3)nc3ccccc23)CC1,30,.,.,.,.
O=C(CSc1nnc(Nc2ccccc2F)s1)NCc1ccco1,-6,.,.,.,.
